# In the library only some 7.4% were active in any assay of this set; here they are far more common.
# NPC1 prom act: NPC1 promoter activation; Huh7 NPC1 promoter luciferase reporter, 24 h; Potency, µM (doses to about 9.22 µM), usual class: activators; actives 2.4% (n = 320,000); AID 485313; further: nearly all actives have a fitted effect of over 60% in size
#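 In 1536-well qHTS, Huh7 cells harboring an NPC1 promoter–luciferase construct received compound for 24 h; activation was quantified by luminescence following luciferase reagent addition.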
# SMN2 splice up: increases expression of the SMN2 splice variant; HEK293 SMN2-luciferase splicing reporter, luminescence, 30-36 h; Potency, µM (series often up to 46.1 µM), most hits filed as activators; actives 2.8% (n = 210,000); further: nearly all actives have a fitted effect of over 55% in size
#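 HEK293 cells carry an SMN2 minigene-luciferase reporter in which exon 7 inclusion puts luciferase in frame. Cells were seeded at 2000 cells/well, attached for 10-12 hours, then exposed to compounds for 30-36 hours at 37C before ONE-Glo luminescence.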
# FLuc counter: counter-screen for miR-21 project: firefly luciferase inhibitors or activators; P08659; actives 6.9% (n = 360,000); purified FLuc, Km substrates, luminescence inhibition; Potency, µM (titrated, usually from 57.5 µM), hits mostly inhibitors; AID 588342; further: nearly all actives have a fitted effect of over 55% in size
# Target sequence (P08659 whole entry, looked up): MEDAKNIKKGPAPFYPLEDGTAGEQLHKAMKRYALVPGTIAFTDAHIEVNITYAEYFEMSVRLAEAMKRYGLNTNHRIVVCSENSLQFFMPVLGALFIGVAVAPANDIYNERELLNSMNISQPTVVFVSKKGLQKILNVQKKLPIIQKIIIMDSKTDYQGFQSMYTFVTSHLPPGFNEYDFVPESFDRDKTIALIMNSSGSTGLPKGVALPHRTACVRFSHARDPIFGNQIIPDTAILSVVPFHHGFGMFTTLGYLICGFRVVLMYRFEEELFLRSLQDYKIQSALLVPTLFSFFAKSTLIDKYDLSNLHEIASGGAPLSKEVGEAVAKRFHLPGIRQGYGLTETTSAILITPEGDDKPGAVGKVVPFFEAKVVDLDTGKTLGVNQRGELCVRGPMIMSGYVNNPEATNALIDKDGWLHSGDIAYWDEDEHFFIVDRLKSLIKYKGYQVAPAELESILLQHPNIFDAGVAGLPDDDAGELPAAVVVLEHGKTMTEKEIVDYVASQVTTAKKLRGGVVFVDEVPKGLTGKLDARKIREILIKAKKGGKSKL
#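 Purified P. pyralis luciferase (10nM final) with 10uM D-luciferin and 10uM ATP (Km levels) in 50mM Tris acetate pH 7.5, 10mM Mg acetate, 0.01% Tween-20, 0.05% BSA; qHTS 6-point titration, ~60 µM downward; luminescence read.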
# Rab9 prom act: Rab9 promoter activation; Huh7 Rab9 promoter-luciferase reporter, luminescence, 24 h; Potency, µM (top dose mostly 9.22 µM), hits mostly activators; actives 2.8% (n = 320,000); AID 485297; further: nearly all actives have a fitted effect of over 60% in size
#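 Luminescence read-out: Huh7 cells stably expressing Rab9-luciferase, treated 24 h with compound at 37 °C, then lysed with luciferase reagent for 10 min at ambient before reading.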
# ELG1 genotoxic: inducers of genotoxicity in HEK293T ELG1-luciferase cells; HEK293T ELG1-luciferase reporter, luminescence, 16 h; Potency, µM (titrated, usually from 46 µM), most hits filed as activators; actives 1.3% (n = 330,000); AID 504466; further: nearly all actives have a fitted effect of over 60% in size
#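 Luminescence read-out: rising ELG1-luciferase signal, reflecting elevated ELG1 protein under genetic stress, flags genotoxic compounds. Cells were treated for 16 hr at 37 °C before ONE-Glo detection.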
# Luc counter: counter-screen: inhibitors of Kinase-Glo firefly luciferase | Potency, µM (series often up to 38.3 µM), hits mostly inhibitors | Q27757 | actives 0.28% (n = 200,000) | Kinase-Glo luciferase, ATP luminescence, 8 min | AID 1379; further: nearly all actives have a fitted effect of over 60% in size
#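 Kinase-Glo luciferase light output from ATP and luciferin was measured with 10 uM ATP, within the enzyme's linear range. Buffer: 50 mM imidazole pH 7.2, 50 mM KCl, 7 mM MgCl2, 0.01% Tween 20, 0.05% BSA; luminescence read after 8 min at ambient temperature.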
# A number is an active result; i = inactive; ? = inconclusive; nt = not tested or not shown; [ ] = dose if it differs, or a comment. The call rests on the fitted dose curve; in most records, active means well fitted curve in the direction sought with a large enough effect; inconclusive means small, poorly fitted or top-dose-only effect, or another doubt; inactive means no such curve, though single readings can be large; an effect the other way counts as inactive or inconclusive.
SMILES,NPC1 prom act,SMN2 splice up,FLuc counter,Rab9 prom act,ELG1 genotoxic,Luc counter
COc1ccc(OC)c(C(=O)COC(=O)COc2ccccc2F)c1,i,nt,i,i,i,nt
CCOC(=O)c1cnc2ccc(C)cc2c1NCCc1ccc(OC)c(OC)c1,nt,i,i,nt,nt,nt
Cc1ccc(C(=O)N/N=C\C=C\c2ccc(Br)cc2)cn1,i,i,i,i,i,i
CN(C)Cc1c(-c2ccc(Cl)cc2)nc2ccccn12,?,12.6µM,12µM,?,?,i
COc1ccc(/C=N/NC(=O)c2ccoc2C)cc1O,i,?,?,i,?,i
CC(=O)N=c1sc2cc(C)ccc2n1C,i,i,?,i,13µM,i
O=C1/C(=C/c2cccnc2)CCC/C1=C\c1cccnc1,i,i,i,i,i,i
NS(=O)(=O)c1cccc(NC(=O)c2cccc(Oc3ccccc3)c2)c1,i,nt,10.7µM,i,i,nt
COc1ccc(NC(=O)N(Cc2ccco2)C2CCN(C(C)=O)CC2)c(OC)c1,nt,nt,i,nt,nt,nt
O=C(NC1=NCCS1)c1ccc(Br)s1,3.55µM,11.2µM,7.57µM,3.55µM,7.31µM,i
Cc1ccc(NC(=S)NNc2ccc([N+](=O)[O-])cc2S(=O)(=O)Nc2ccccc2C(=O)O)cc1C,i,i,?,i,i,i
COc1cccc2oc(-c3ccco3)cc(=O)c12,?,16µM,15µM,?,?,i
CCOc1ccc(OCc2ccc(C(=O)N3CCCC(C)C3)cc2)cc1 (configuration not stated),4µM,10µM,13µM,2µM,?,i
O=C(CSc1nc2ccccc2[nH]1)NCc1ccco1,i,i,i,i,?,i
Cc1nc2cc(-c3cccc(F)c3)nn2c(C)c1CCC(=O)NC1CCCCC1,nt,i,12µM,nt,nt,nt
O=C(O)COn1c(-c2ccccc2)nc2ccc(Cl)cc21,i,?,4.78µM,i,?,i
COc1ccc(OC)c(-c2csc(NC(=O)c3ccc4c(c3)OCO4)n2)c1,i,?,4.8µM,i,i,i
Cc1ccc(-c2nnc(NC(=O)c3ccco3)o2)c(C)c1,?,nt,2.69µM,?,i,nt
S=C(NCC1CCCCC1)Nc1ccc(Oc2ccccc2)cc1,i,i,i,i,i,i
COCCNC(=S)N(CCc1c(C)[nH]c2ccccc12)Cc1ccco1,i,i,i,i,i,i
O=C(O)c1ccc(C(=O)Nc2ccc(F)cc2)cc1,i,nt,i,i,i,nt
Cc1ccc2nc(-c3ccc(C)s3)c(Nc3ccc4c(c3)OCCO4)n2c1,nt,12.6µM,?,nt,nt,nt
Cn1c(CNc2ccc(Br)cc2)nc2ccccc21,1.6µM,nt,2.7µM,2.8µM,?,nt
O=C(CSc1nnc(-c2ccc(O)cc2)o1)N1CCOCC1,i,i,?,?,i,i
COc1ccc(OCC(=O)N2CCC3(CC2)CC(=O)c2ccccc2O3)cc1,i,nt,i,i,i,nt
SMILES,NPC1 prom act,SMN2 splice up,FLuc counter,Rab9 prom act,ELG1 genotoxic,Luc counter
CC(C)Cn1c(/C=N/Nc2nc3ccccc3[nH]2)nc2ccccc21,i,i,?,i,?,i
Cc1ccc(Sc2ccc(N3CCCC(C(=O)Nc4ccc(F)c(Cl)c4)C3)nn2)cc1 (configuration not stated),nt,i,i,nt,nt,nt
CCCn1c(/C=N/Nc2nc3ccccc3[nH]2)nc2ccccc21,i,i,13µM,i,?,i
COc1ccc(N2CC(O)=C(c3nc(-c4ccccc4)cs3)C2=N)cc1,i,nt,i,i,i,nt
O=C(O)c1cncc(C#CCC2CCCCC2)c1,?,nt,?,2.82µM,i,nt
O=C(CSc1nnc2ccc3ccccc3n12)c1ccc(F)cc1,i,nt,6.7µM,?,nt,nt
O=C(COCC(=O)N/N=C/c1ccc(F)cc1)N/N=C/c1ccc(F)cc1,i,i,8.5µM,i,i,i
CCCn1c(=O)c2sccc2n2c(CCCC(=O)N3CCN(c4cccc(C)c4C)CC3)nnc12,nt,nt,i,nt,nt,nt
CCCCC(CC)C(=O)Nc1ccccc1C(=O)NC(C)C (configuration not stated),i,i,i,i,i,i
CCOc1ccc(NC(=O)c2csc3c2CCCC3)cc1,2.2µM,11µM,2.7µM,3.5µM,?,i
O=C(CCc1nc2ccccc2c(=O)[nH]1)N1CCCc2ccccc21,i,nt,?,i,?,nt
CSCCC(NC(=O)c1ccccc1Br)C(=O)N1CCN(C(C)=O)CC1 (configuration not stated),i,nt,i,i,i,nt
N#Cc1c(-c2ccccc2)nc(SCC(=O)Nc2ccccc2)[nH]c1=O,i,i,i,i,i,i
C/C(=N\Nc1ccccn1)c1ccc(S(=O)(=O)NCc2ccco2)cc1,i,i,?,i,i,i
O=C(CCl)Nc1c(C(=O)Nc2ccc3c(c2)OCCO3)oc2ccccc12,4µM,nt,?,4µM,?,nt
C/C(=N\Nc1ncnc2sc(C)c(C)c12)c1ccccn1,?,nt,5.4µM,i,?,nt
O=C(c1ccc(=O)[nH]n1)N1CCN(S(=O)(=O)c2cccc(F)c2)CC1,i,nt,i,i,i,nt
COc1ccc(-c2cc(C(=O)Oc3cccc(C)c3C)c3ccccc3n2)cc1,nt,i,?,nt,nt,nt
Cc1[nH]c(C)c(S(=O)(=O)N2CCN(c3ccccc3F)CC2)c1C(=O)N1CCCCC1,i,nt,i,i,i[9.26 µM],nt
O=C(Nc1ccccc1)Nc1nnc(-c2cccs2)s1,?,?,i,?,i,i
Cc1ccc2nc(-c3ccc(Br)o3)oc(=O)c2c1,i,i,2.39µM,i,i,i
Nc1nonc1C(=O)N/N=C/c1ccc(Br)o1,i,nt,19µM,i,i,nt
COCCCNC(=O)c1cccn2c(=O)c3cc4ccccc4cc3nc12,i,i,15µM,i,i,i
CCOc1ccc(-c2cc(C(=O)N/N=C(\C)c3cccnc3)c3ccccc3n2)c(OCC)c1,i,nt,?,i,i,nt
COc1ccc(-c2csc(NC(=O)C3=COCCO3)n2)c(OC)c1,?,nt,24µM,?,21µM,nt
CN1CCN(C(=O)c2cc(COc3ccccc3)on2)[C@@H](c2ccccc2)C1,3.55µM,nt,9.53µM,2µM,13µM,nt
Cc1ccc2c(C)c(C(=O)N3CCN(Cc4ccc5c(c4)OCO5)CC3)oc2c1C,?,nt,24µM,?,i,nt
COCCn1c(SCc2ccccc2F)nc2c([nH]c3ccccc32)c1=O,nt,nt,i,nt,nt,nt

# Source: PubChem BioAssay
